Results from PubChem BioAssay (Tox21).
“And” between values parts separate entries of the source, which are not always exact repeats. Equal values may be shown once. Values without a mark were called inactive. Results filed as inconclusive are left out. A call without a number means that no potency is given here. The source made the active and inactive calls. Unless noted, calls come from the whole dose curve.

How the values were obtained:
[1] = Nuclear factor erythroid 2-related factor 2/antioxidant responsive element (Nrf2/ARE) small molecule agonists: qHTS cell viability counter screen in human keratinocytes (AID 1919968; active = well fitted curve in the direction sought with a large enough effect in the repeat runs; an effect the other way counts as inactive or inconclusive; note: nearly all actives have a fitted effect of over 55% in size; note: potency is the fitted concentration of half-maximal effect)
Procedure, shortened: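 In human HaCaT keratinocytes stably expressing an ARE-driven luciferase, compound exposure lasted 23 h at 37 C under 5% CO2. Viable cells are quantified with a protease-based fluorogenic reagent (CellTiter-Fluor) read 1 h after addition.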

[2] = target: Gonadotropin-releasing hormone receptor (Homo sapiens) (UniProt P30968); assay: Human gonadotropin-releasing hormone receptor (GnRHR) small molecule agonists, calcium flux assay in GnRHR-HEK293 cells (AID 1920063); note: nearly all actives have a fitted effect of over 35% in size
Sequence of Gonadotropin-releasing hormone receptor (Homo sapiens) (P30968 whole entry, looked up): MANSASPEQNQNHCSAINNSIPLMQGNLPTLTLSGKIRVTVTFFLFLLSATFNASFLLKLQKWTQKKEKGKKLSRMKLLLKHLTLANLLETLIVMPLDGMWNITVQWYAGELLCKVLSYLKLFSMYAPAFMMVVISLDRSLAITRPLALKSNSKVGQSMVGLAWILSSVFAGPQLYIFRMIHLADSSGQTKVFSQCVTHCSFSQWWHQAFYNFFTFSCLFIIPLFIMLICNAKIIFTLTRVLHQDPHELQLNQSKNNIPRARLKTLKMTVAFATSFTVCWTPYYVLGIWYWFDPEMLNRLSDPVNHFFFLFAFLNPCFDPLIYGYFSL
Procedure, shortened: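 Intracellular calcium rise is the read-out: engineered human GnRHR HEK293 cells, dye-loaded, are exposed to DMSO-dissolved compounds and fluorescence at Ex/Em 480/540 is tracked for 3 min.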

[3] = G protein-coupled receptor (GPCR) small molecule agonists, calcium flux assay: HEK293 wild type cell line counter screen (AID 1920065)
Procedure, shortened: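 Fluorescence intensity signals activation. After overnight (18 h) culture and a 1 h calcium dye load at 37 C, compounds are added by pin tool and the plate read at 480/540 nm for 3 min in 1 s steps.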

[4] = p53 small molecule agonists, cell-based qHTS assay with human liver microsomes (AID 1963577)
Procedure, shortened: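 p53RE-bla reporter cells were pre-incubated 5 h at 37 C, then treated with compounds plus human liver microsomes (0.5 mg/mL final) and NADPH (0.5 mg/mL final) for 16 h at 37 C. Beta-lactamase activity was read by LiveBLAzer fluorescence after 2 h at room temperature.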

[5] = p53 small molecule agonists, cell-based qHTS assay with rat liver microsomes (AID 1963578)
Procedure, shortened: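 p53RE-bla cells were exposed to compounds together with rat liver microsomes (0.5 mg/mL final) and NADPH (0.5 mg/mL final) for 16 h at 37 C, then read by LiveBLAzer beta-lactamase fluorescence after 2 h at room temperature.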

[6] = p53 small molecule agonists, cell-based qHTS assay with human liver microsomes: qHTS cell viability counter screen (AID 1963579); note: nearly all actives have a fitted effect of over 45% in size
Procedure, shortened: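 p53RE-bla cells (4,000/well) were pre-incubated 5 h at 37 C, then given compounds in DMSO plus human liver microsomes (0.5 mg/mL final) and NADPH (0.5 mg/mL final) for 16 h at 37 C. Viability was read by CellTiter-Glo luminescence.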

[7] = p53 small molecule agonists, cell-based qHTS assay with rat liver microsomes: qHTS cell viability counter screen (AID 1963580); note: nearly all actives have a fitted effect of over 45% in size
Procedure, shortened: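 After the beta-lactamase ratio was read, CellTiter-Glo was added to the same wells and luminescence measured at 30 min; cells had been treated 16 h at 37 C with compounds, rat liver microsomes and NADPH (0.5 mg/mL final each).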

[8] = p53 small molecule agonists, cell-based qHTS assay: qHTS cell viability counter screen (AID 1963581); note: nearly all actives have a fitted effect of over 45% in size
Procedure, shortened: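 Luminescence from CellTiter-Glo, reflecting ATP content, serves as the cytotoxicity measure; it is taken after the 2 h reporter substrate step in HCT-116 p53RE-bla cells dosed for 16 h at 37 C.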

[9] = target: 5-hydroxytryptamine receptor 2A (Homo sapiens) (UniProt P28223); assay: 5-hydroxytryptamine receptor 2A (HTR2A) small molecule antagonists, cell-based qHTS assay (AID 1963586); note: nearly all actives have a fitted effect of over 45% in size
Sequence of 5-hydroxytryptamine receptor 2A (Homo sapiens) (P28223 whole entry, looked up): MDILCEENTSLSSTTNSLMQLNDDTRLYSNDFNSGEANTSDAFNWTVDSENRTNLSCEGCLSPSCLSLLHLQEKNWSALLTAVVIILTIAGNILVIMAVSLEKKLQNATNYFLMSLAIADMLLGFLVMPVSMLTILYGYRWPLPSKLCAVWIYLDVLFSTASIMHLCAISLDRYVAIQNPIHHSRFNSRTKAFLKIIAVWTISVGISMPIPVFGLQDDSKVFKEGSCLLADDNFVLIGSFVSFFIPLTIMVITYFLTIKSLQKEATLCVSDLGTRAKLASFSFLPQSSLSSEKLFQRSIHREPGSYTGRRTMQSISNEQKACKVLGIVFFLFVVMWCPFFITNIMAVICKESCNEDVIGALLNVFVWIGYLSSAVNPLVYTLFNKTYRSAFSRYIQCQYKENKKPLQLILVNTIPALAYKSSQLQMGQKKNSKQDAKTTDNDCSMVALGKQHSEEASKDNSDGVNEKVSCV
Procedure, shortened: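 CHO cells stably expressing human HTR2A were plated for 18 h at 37 C, then loaded with calcium dye for 1 h. Compounds were preincubated 5 min at room temperature before DOI (4 nM solution) was added. Kinetic fluorescence was read for 3 min.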

[10] = target: 5-hydroxytryptamine receptor 2A (Homo sapiens) (UniProt P28223); assay: 5-hydroxytryptamine receptor 2A (HTR2A) small molecule agonists, cell-based qHTS assay (AID 1963587); note: nearly all actives have a fitted effect of over 30% in size
Procedure, shortened: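 CHO cells stably expressing human HTR2A, plated 18 h, loaded with calcium dye 1 h at 37 C. Agonist mode: compounds added and intracellular calcium fluorescence recorded kinetically for 2 min at 1 sec intervals.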

[11] = target: Muscarinic acetylcholine receptor M1 (Homo sapiens) (UniProt P11229); assay: Cholinergic receptor muscarinic 1 (CHRM1) small molecule antagonists, cell-based qHTS assay (AID 1963588); note: nearly all actives have a fitted effect of over 40% in size
Sequence of Muscarinic acetylcholine receptor M1 (Homo sapiens) (P11229 whole entry, looked up): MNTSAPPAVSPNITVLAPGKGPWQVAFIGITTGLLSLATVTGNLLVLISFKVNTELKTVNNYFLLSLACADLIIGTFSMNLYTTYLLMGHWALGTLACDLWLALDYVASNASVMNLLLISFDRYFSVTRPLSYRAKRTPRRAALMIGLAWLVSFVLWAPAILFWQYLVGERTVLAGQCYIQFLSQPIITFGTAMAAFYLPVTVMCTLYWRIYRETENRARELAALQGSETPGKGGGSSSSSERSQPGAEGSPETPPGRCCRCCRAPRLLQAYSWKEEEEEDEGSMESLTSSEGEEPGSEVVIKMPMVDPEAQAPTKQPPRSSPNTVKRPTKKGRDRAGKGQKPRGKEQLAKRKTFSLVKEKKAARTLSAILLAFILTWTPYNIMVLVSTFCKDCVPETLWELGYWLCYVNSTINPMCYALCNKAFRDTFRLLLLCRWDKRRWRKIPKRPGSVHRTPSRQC
Procedure, shortened: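 Compounds were tested at 15 concentrations in three independent runs. Dye-loaded CHRM1-CHO cells were exposed 5 min at room temperature before stimulation by acetylcholine added at 50nM. Intracellular calcium was read kinetically on FDSS for 3 min.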

[12] = target: Muscarinic acetylcholine receptor M1 (Homo sapiens) (UniProt P11229); assay: Cholinergic receptor muscarinic 1 (CHRM1) small molecule agonists, cell-based qHTS assay (AID 1963589); note: nearly all actives have a fitted effect of over 35% in size
Procedure, shortened: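 Fluorescent calcium dye reports M1 activation in stably transfected CHO cells. Compounds, 15 concentrations, added after 1 h dye loading at 37 C; kinetic reading at 1 sec intervals.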

[13] = target: Beta-2 adrenergic receptor (Homo sapiens) (UniProt P07550); assay: Adrenergic beta2 receptor (ADRB2) small molecule antagonists, cell-based qHTS assay (AID 1963592); note: series mostly up to about 92 µM; nearly all actives have a fitted effect of over 50% in size
Sequence of Beta-2 adrenergic receptor (Homo sapiens) (P07550 whole entry, looked up): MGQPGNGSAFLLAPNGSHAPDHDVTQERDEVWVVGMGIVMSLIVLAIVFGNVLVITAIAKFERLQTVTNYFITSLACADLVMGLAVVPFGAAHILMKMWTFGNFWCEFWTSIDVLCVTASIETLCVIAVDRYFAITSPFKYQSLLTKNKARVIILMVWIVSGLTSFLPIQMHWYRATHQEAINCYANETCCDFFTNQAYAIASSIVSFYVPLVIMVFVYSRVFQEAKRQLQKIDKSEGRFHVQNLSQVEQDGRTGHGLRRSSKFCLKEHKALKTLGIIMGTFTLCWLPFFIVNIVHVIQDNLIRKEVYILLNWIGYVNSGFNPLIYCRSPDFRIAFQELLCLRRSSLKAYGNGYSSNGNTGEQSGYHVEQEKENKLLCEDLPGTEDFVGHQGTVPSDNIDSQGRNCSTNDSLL
Procedure, shortened: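 Assay format: CHO-ADRB2 cells, 18-20hr seeding at 37C/5% CO2, then compound plus 1nM isoproterenol agonist mix for 0.5hr RT. Homogeneous time-resolved fluorescence cAMP detection after 1hr, expressed as 665/615 nm ratio.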

[14] = target: Beta-2 adrenergic receptor (Homo sapiens) (UniProt P07550); assay: Adrenergic beta2 receptor (ADRB2) small molecule agonists, cell-based qHTS assay (AID 1963593);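 note: CHO cells stably overexpressing human ADRB2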
Procedure, shortened: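 CHO cells stably over-expressing ADRB2 were plated overnight at 37C, then dosed with compounds plus a stimulation mix containing 100uM IBMX and 25uM Ro-20-1724 for 0.5hr at room temperature. cAMP was measured by HTRF competition, 1hr.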

[15] = target: D(2) dopamine receptor (Homo sapiens) (UniProt P14416); assay: Dopamine D2 receptor (DRD2) small molecule antagonists, cell-based qHTS assay (AID 1963595; active = well fitted inhibition curve with a large enough effect in the signal ratio in the repeat runs, with a control signal flat; the % refers to the signal ratio)
Sequence of D(2) dopamine receptor (Homo sapiens) (P14416 whole entry, looked up): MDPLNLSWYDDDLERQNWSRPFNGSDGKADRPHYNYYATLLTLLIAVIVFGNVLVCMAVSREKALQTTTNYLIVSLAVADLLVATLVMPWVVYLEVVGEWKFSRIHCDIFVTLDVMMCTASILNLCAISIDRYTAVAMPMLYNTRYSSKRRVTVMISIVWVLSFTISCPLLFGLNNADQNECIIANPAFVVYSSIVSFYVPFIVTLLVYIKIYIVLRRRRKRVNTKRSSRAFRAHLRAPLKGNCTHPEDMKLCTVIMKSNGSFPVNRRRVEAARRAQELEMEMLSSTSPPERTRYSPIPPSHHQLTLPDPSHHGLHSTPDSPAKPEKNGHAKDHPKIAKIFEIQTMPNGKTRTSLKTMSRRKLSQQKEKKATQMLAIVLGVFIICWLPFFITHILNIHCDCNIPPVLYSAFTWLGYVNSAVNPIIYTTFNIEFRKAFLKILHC
Procedure, shortened: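 Cells were plated and grown for 24 h at 37 °C. Ro20-1724 (0.1 mM final) went in first, then compound for 10 min. NKH477 (200 nM) with quinpirole (12 nM) followed for 30 min at RT, then HTRF detection reagents for 1 h.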

[16] = target: KiSS-1 receptor (Homo sapiens) (UniProt Q969F8); assay: Human kisspeptin (KISS1R) small molecule agonists, calcium flux assay in KISS1R-HEK293 cells (AID 1920064; active = well fitted curve in the direction sought with a large enough effect in the repeat runs; an effect the other way counts as inactive or inconclusive)
Sequence of KiSS-1 receptor (Homo sapiens) (Q969F8 whole entry, looked up): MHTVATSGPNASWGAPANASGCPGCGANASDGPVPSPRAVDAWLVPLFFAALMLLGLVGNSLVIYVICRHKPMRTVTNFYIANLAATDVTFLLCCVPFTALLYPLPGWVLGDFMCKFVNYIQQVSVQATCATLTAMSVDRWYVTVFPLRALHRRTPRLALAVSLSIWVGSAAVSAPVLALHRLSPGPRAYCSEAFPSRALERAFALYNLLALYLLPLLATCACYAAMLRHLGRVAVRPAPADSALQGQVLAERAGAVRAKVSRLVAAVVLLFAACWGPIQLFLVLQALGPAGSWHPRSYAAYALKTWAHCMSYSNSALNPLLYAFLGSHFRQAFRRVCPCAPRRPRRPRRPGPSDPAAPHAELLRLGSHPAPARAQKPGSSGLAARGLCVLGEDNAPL
Procedure, shortened: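 Concentration-response testing used 15 concentrations in triplicate on human KISS1R-expressing HEK293 cells. Calcium-dependent fluorescence (Ex/Em 480/540) was followed kinetically for 3 min after compound transfer.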

[17] = p53 small molecule agonists, cell-based qHTS assay (AID 1963582; active = well fitted activation curve with a large enough effect in the signal ratio in the repeat runs, not every such curve was filed as active; the % refers to the signal ratio)
Procedure, shortened: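 After plating, p53RE-bla cells sat 5 h in the incubator; compounds or DMSO vehicle were pinned in; a 16 h incubation at 37 C followed; FRET substrate was added and, 2 h later at RT, fluorescence was measured.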

[18] = cAMP Responsive Elements (CRE) small molecule agonists, cell-based qHTS assay (AID 1963590)
Procedure, shortened: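 Compound exposure lasted 3 h at 37 C/5% CO2 in CRE-bla HEK 293T cells grown in assay medium with 10% dialyzed FBS and 25 mM HEPES. Reporter signal came from LiveBLAzer B/G FRET substrate, 2 h, room temperature.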

[19] = cAMP Responsive Elements (CRE) small molecule antagonists, cell-based qHTS assay (AID 1963591; active = well fitted inhibition curve with a large enough effect in the signal ratio in the repeat runs, not every such curve was filed as active; the % refers to the signal ratio)
Procedure, shortened: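 Stimulation used NKH477 at a final 0.25 uM for 3 h in compound-treated CRE-bla HEK293T cells, seeded 18 h beforehand. Reporter activity was measured with LiveBLAzer B/G FRET substrate after 2 h at room temperature.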

[20] = target: D(2) dopamine receptor (Homo sapiens) (UniProt P14416); assay: Dopamine D2 receptor (DRD2) small molecule agonists, cell-based qHTS assay (AID 1963594); note: nearly all actives have a fitted effect of over 35% in size
Procedure, shortened: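 HEK293 cells stably expressing human DRD2, pre-treated with PDE inhibitor Ro20-1724 (0.1 mM final) and compound 10 min at room temperature, then stimulated with NKH477 (200nM […]) for 30 min. cAMP read by HTRF (665/620 nm).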

SMILES | Potency [1] | Potency [2] | Potency [3] | Potency [4] | Potency [5] | Potency [6] | Potency [7] | Potency [8] | Potency [9] | Potency [10] | Potency [11] | Potency [12] | Potency [13] | Potency [14] | Potency [15] | Potency [16] | Potency [17] | Potency [18] | Potency [19] | Potency [20]
O=[N+]([O-])/C=C/c1ccccc1 | 17.5 µM (active) and 27.3 µM (active) | inactive | inactive | inactive | inactive | inactive | inactive | inactive | inactive | inactive | inactive | inactive | inactive | inactive | inactive |  |  |  |  | 
Nc1cccc(Cl)c1 | inactive | inactive |  | inactive | inactive | inactive | inactive | inactive | inactive | inactive | inactive | inactive | inactive | inactive | inactive | inactive | inactive | inactive | inactive | inactive
COC(=O)C(Cl)C(=O)OC | inactive | inactive |  | inactive |  | inactive | inactive |  | inactive | inactive | inactive | inactive | inactive | inactive | inactive | inactive | inactive | inactive | inactive | inactive
OCCCCO | inactive | inactive |  | inactive | inactive |  | inactive | inactive | inactive | inactive | inactive | inactive | inactive | inactive | inactive | inactive | inactive | inactive | inactive | inactive
C=COCCCl | inactive | inactive | inactive | inactive | inactive | inactive | inactive | inactive | inactive | inactive | inactive | inactive | inactive |  | inactive |  | inactive | inactive | inactive | inactive
Nc1ccccc1 | inactive | inactive | inactive | inactive | inactive | inactive | inactive | inactive | inactive | inactive | inactive | inactive | inactive | inactive | inactive |  | inactive | inactive | inactive | inactive
Oc1ccc(Cl)cc1 | inactive | inactive |  |  | inactive | inactive | inactive | inactive | inactive | inactive | inactive | inactive | inactive | inactive | inactive | inactive | inactive | inactive | inactive | inactive
NN=C(N)N | inactive |  | inactive |  |  | inactive | inactive | inactive | inactive | inactive | inactive | inactive | inactive | inactive | inactive | inactive |  | inactive | inactive | inactive
